# Article PMC12136788
# Where a chain is given by its changes, count along the chain named. The full ranking holds about 5,800 sequences; the median of “enrichment r” is about 0.68, and the highest 2% start at about 11. Shown is part of a subset that was picked to be rich in the highest values.
# T1: UNK ZnF1-6 (called full-length) (human, UniProt Q9C0B0 30-357)
# T1 sequence: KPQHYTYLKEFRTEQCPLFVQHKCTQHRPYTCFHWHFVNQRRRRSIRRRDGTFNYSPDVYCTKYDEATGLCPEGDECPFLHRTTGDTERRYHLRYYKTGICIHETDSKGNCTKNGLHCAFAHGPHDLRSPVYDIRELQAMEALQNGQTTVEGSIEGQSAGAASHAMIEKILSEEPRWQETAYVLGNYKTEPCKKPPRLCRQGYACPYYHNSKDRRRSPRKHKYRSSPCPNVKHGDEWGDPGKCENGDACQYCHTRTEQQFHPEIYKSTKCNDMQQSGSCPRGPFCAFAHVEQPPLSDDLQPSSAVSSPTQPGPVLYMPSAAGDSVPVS
# B1: chr17:32711987:32712195:-|CDS|ENSG00000176658|control|control|control (ssRNA)
# RNA: GGGAGUUCUACAGUCCGACGAUCUCCUUCAGACAAAGAGGCUGUCAAGAAACUAAUUGAACGGUGUGGUUUUCAGGAUGAUGUAGCUUAUGGGAAGACCAAAAUUUUCAUUCGAACACCCCGAACAUUGUUUACCUUGGAAGACAACAGAGGAUUGAGCAUCA
# B2: chr12:293013:293114:-|CDS|ENSG00000073614|unk|FALSE|bound_elsewhere (ssRNA)
# RNA: GGGAGUUCUACAGUCCGACGAUCACUAAAAGUGAAAGGAAAGGACUCUUCAGAGAAGAAACGGAAACGGAAGCUAGAAAAGGUAGAGCAACUUUUUGGAGAAGGAAAACAGAAGUCCAAGGAGUUAAAGAAAAUGGACAAACCCAACAGAGGAUUGAGCAUCA
# B3: chr1:228098150:228098251:+|3pUTR|ENSG00000143761|msi1_unk|total|mutant (ssRNA)
# RNA: GGGAGUUCUACAGUCCGACGAUCGCACCGUGCUGUAAAUGUGGCAGACGCAGCCUGCGGCCAGGCUUUUUAUUUAAUGUAAACCGUUUUUGUUUCCAAUGAGGCAGUUUCUGGUACUCCUAUGCAAUAUUACUCAGCUUUUUUCAACAGAGGAUUGAGCAUCA
# B4: chr7:50445662:50445763:-|CDS|ENSG00000132436|msi1|FALSE|unique (ssRNA)
# RNA: GGGAGUUCUACAGUCCGACGAUCGUUAUCUCAACGGGGAGAUGGUGAGCAUGAAUCUUCUAGAAGGAUAAAAACAGAAUUUUUAGUUCAAUUAGAUGGAGCAACAACAUCUUCUGAAGAUCGUAUCCUAGUGGUGGGAGCAACCAACAGAGGAUUGAGCAUCA
# B5: ENSG00000120802:stop:overlap|stop_codon|ENSG00000120802|stop_codon|NA|stop_codon (ssRNA)
# RNA: GGGAGUUCUACAGUCCGACGAUCGUGGAACAUUAUUUGGAGGAGAAGUAUGCAAAGUAAUUAAAAAGCGUGGAAAUAAACACUAGUAAAAUUAAGGACAAAAAGACAUCUAUCUUAUCUUUCAGGUACUUUAUGCCAACAUUUCAACAGAGGAUUGAGCAUCA
# B6: chr9:122240152:122240253:-|3pUTR|ENSG00000119446|msi1|FALSE|unique (ssRNA)
# RNA: GGGAGUUCUACAGUCCGACGAUCCUUCUUGGAGUAUAGAAUUCACCAUUUUAUCCGUAAGUCUUCAAAGGAUUAUGGUGGACUAGAACUUACAUAGUGCAAAAUAGUCUUCUAUUUUUAAUAGGAACUUAGAAAAAACUUAGACAACAGAGGAUUGAGCAUCA
# B7: ENSG00000198589:be:win_8701|3pUTR|ENSG00000198589|bound_else_gene|NA|bound_elsewhere_windowed (ssRNA)
# RNA: GGGAGUUCUACAGUCCGACGAUCUGUAGUCUUUGCUUGACUUUUUUGGGGGGGAUUAGCAAAGCAGAAAACUGGCUGCUGGGUUCUGUAGUUUUAAAAAAUCUAUAUUUUUAGUCAUAAUGAGAAGUCUAUUUUCACCAAUUACAACAGAGGAUUGAGCAUCA
# B8: chr3:121431430:121432303:-|three_prime_utr|ENSG00000051341|control|control|control (ssRNA)
# RNA: GGGAGUUCUACAGUCCGACGAUCUGGAAAGAACAGAGAUUACCCUUUCACCUACCUCAGCAAAACAAACUUUCAAGUCUUGAUAGACUUAGCCUAGUAAUUUUAUAGUGAGAGUUUCAAACUAUAUAUCAGUGUCUAUAGCAUCAACAGAGGAUUGAGCAUCA
# B9: chr17:81921741:81921842:-|3pUTR|ENSG00000197063|msi1|FALSE|unique (ssRNA)
# RNA: GGGAGUUCUACAGUCCGACGAUCAAUUAUAUGUUUAAAAGUUAAAGAAAAAAGAGCUGCAGAGUAUUUAUAAAACUGUCUUUUAGAAAAAAAACAAGCAAGAAGACCAUUUGACCAUAUGAAUGGAAAAGGGAAGAAAGUAUACAACAGAGGAUUGAGCAUCA
# B10: chr12:123662440:123662541:+|3pUTR|ENSG00000111358|unk|FALSE|unique (ssRNA)
# RNA: GGGAGUUCUACAGUCCGACGAUCAAUGGAAAUCACAAUUUUAAGUCUAGGAAAUAAAGUAUUAUAUAUACUUUCAAACAAGCUAGCAAGGCUUUUAUUAUUACUUUUUUAUUUGAAAUAUCUUAUAUAUUUGGUUAGUUCUGUCAACAGAGGAUUGAGCAUCA
# B11: chr8:74853834:74853946:+|3pUTR|ENSG00000137558|unk|FALSE|unique (ssRNA)
# RNA: GGGAGUUCUACAGUCCGACGAUCAAGUGCUUUUUUUUUUCUGAAUUAAUUAGGUAUUGGUAAAAUAUAUUUUUAAAUUUAGUUAGCUUUAUAAACACAAUUAGAAUUACAAUUAAUUAACAGAGGUAUAAUUGUCUCACUUUCCAACAGAGGAUUGAGCAUCA
# B12: chr11:22846921:22847509:-|three_prime_utr|ENSG00000255359|control|control|control (ssRNA)
# RNA: GGGAGUUCUACAGUCCGACGAUCCUCCACCAUUUCGGAAAAAUAAACACAGUGCAAGUAUUUAAUAUCCAAGCUACAGGCUCUAGAAUUUUAUUAAAUGCCAUCUCUCACUACCAUAUUUUUCUUUCCUGUGGUAAACUUGAACAACAGAGGAUUGAGCAUCA
# B13: chr4:150265445:150265561:-|3pUTR|ENSG00000198589|unk|FALSE|bound_elsewhere (ssRNA)
# RNA: GGGAGUUCUACAGUCCGACGAUCGGAUUAGCAAAGCAGAAAACUGGCUGCUGGGUUCUGUAGUUUUAAAAAAUCUAUAUUUUUAGUCAUAAUGAGAAGUCUAUUUUCACCAAUUAUGGAAACAUACAGUGGAGCAAGUAAACCCAACAGAGGAUUGAGCAUCA
# B14: chr6:119178661:119178762:-|3pUTR|ENSG00000111885|msi1|FALSE|unique (ssRNA)
# RNA: GGGAGUUCUACAGUCCGACGAUCGAAAGAAGCUUUGCCAAUUUUACUUAUUCGUGAUCAAUCAAGGAAAAUCUAAUAAAUUUUAGGCCAAAUAAGAAUAUAGCAUAUUUAGUAUGGUUAUAGUCAACACAGAGAUCACAACUUCAACAGAGGAUUGAGCAUCA
# B15: chr21:43695798:43695899:+|3pUTR|ENSG00000160208|msi1|FALSE|unique (ssRNA)
# RNA: GGGAGUUCUACAGUCCGACGAUCACAAUAUUUUGUAAAAUGAUGCUUCCCCCUUCUCCAUGGUCUAGUCAAUUUUGUACAAUUAGGUAUCUGACUUUACAAGUUUGUUAUCCUUUCUAAUUUUUACUGAACUGAAAGCACAAACAACAGAGGAUUGAGCAUCA
# B16: chr4:150265445:150265561:-|3pUTR|ENSG00000198589|unk|total|mutant (ssRNA)
# RNA: B13 RNA with U28C, A29C, U60C, A61C, U83C, A84C
# B17: ENSG00000107863:be:win_4801|CDS|ENSG00000107863|bound_else_gene|NA|bound_elsewhere_windowed (ssRNA)
# RNA: GGGAGUUCUACAGUCCGACGAUCUCCAGUCGACUGAGCCCUGAGGUGCAAUCCGUGGCAGAGAGCAAGGGGGACGAGGCAGAUGACGAGAGAAGCGAACUCAUCAGUGAAGGGCGGCCUGUGGAAACCGACAGCGAGAGCGAGCAACAGAGGAUUGAGCAUCA
# B18: chr17:41691520:41691533:+|3pUTR|ENSG00000173812|msi1_unk|total|mutant (ssRNA)
# RNA: GGGAGUUCUACAGUCCGACGAUCGGAACAAAUCUCAAACUGAUCCAUCAGUCAUGCCGCCCGCUGCCGAGCUUGCAACUUAACCGCAGCAGCUGCCCAAUGCCAUGUGAAGUAACAAACUGGUUUUUGGUUUUUUUUUCCCCUCAACAGAGGAUUGAGCAUCA
# B19: chr19:5558166:5561399:-|three_prime_utr|ENSG00000223573|control|control|control (ssRNA)
# RNA: GGGAGUUCUACAGUCCGACGAUCCCAGCUGAUGCACACUGCUUCAGACACUCCUGCUGGAGCCCCAGUCCCUGACAAGGACCUAGGACAUUUUUGCUCCUGCCCAGCCUAUCGGGAGGGAGCCUUGAGCCUUUCAGCUCUGCUCAACAGAGGAUUGAGCAUCA
# B20: ENSG00000070961:be:win_51|CDS|ENSG00000070961|bound_else_gene|NA|bound_elsewhere_windowed (ssRNA)
# RNA: GGGAGUUCUACAGUCCGACGAUCUUUGAAGGAAGCUAAUCAUGAUGGAGACUUUGGAAUUACGCUCGCAGAGCUGCGGGCUCUCAUGGAGCUCAGGUCCACAGAUGCAUUACGAAAAAUACAGGAAAGCUAUGGAGAUGUCUACAACAGAGGAUUGAGCAUCA
# B21: chr16:48080881:48083801:-|three_prime_utr|ENSG00000140798|control|control|control (ssRNA)
# RNA: GGGAGUUCUACAGUCCGACGAUCUGAGUUUGACAAGCCUGAAGUCCUUGCAGAGAAGCCAGAUUCUGCAUUUGCGAUGUUACUAGCAGCAGAAGUCAGAUUGUAGAGGUCCUGGCGGCUGAUUCUAGAGGAGGAAGAGGCUCUCAACAGAGGAUUGAGCAUCA
# B22: chr1:205790044:205790145:-|3pUTR|ENSG00000133065|msi1|FALSE|bound_elsewhere (ssRNA)
# RNA: GGGAGUUCUACAGUCCGACGAUCAGAUUCUUCUGCCUCUUUCUCCUUUCCAGACCCCUACUCUGUGCAGUGCUGACCACAGCUAGAGCCACCGCCCCAUUGCUCAACCAGUAUUUAUUUCCCUAAACGACCCUUCCUCACAUUCAACAGAGGAUUGAGCAUCA
# Biological target: T1, UNK ZnF1-6 (called full-length)
# Experiment: nsRBNS (natural sequence RNA bind-n-seq); RBNS binding buffer (assumed for nsRBNS): 25 mM Tris pH 7.5, 150 mM KCl, 3 mM MgCl2, 0.01% Triton X-100, 500 ug/ml BSA, 20 U/ml SUPERase-In, 4 C; UNK is unkempt and MSI1 is Musashi-1; names of the RNAs are library labels; protein concentration not given here; high values mean tight binding
row,Binder,binding signal [enrichment R]
1,B1,0.434
2,B2,0.672
3,B3,0.896
4,B4,0.853
5,B5,1.07
6,B6,41.4
7,B7,29
8,B8,8.5
9,B9,2.78
10,B10,12.5
11,B11,171
12,B12,0.713
13,B13,2.4
14,B14,2.15
15,B15,1.9
16,B16,0.438
17,B17,0.993
18,B18,0.624
19,B19,0.786
20,B20,0.507
21,B21,1.15
22,B22,1.07
